Test results: PubChem BioAssay (Tox21)
Results filed as inconclusive are left out. Activity calls are given as the source filed them. Calls come from the whole dose curve; as a rule, active = well fitted curve in the direction sought with a large enough effect in the repeat runs; inconclusive = weak or mixed curves; inactive = no such curve, though single readings can be large; an effect the other way counts as inactive or inconclusive.

Columns and labels:
[1] = Human pregnane X receptor (PXR) small molecule agonists, qHTS cell viability counter screen (AID 1346977); note: nearly all actives have a fitted effect of over 50% in size
Method in brief: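 HepG2 cells stably carrying the PXR-Luc reporter are cultured with 5% charcoal-stripped FBS and treated with compounds for 24hr. CellTiter-Fluor is added at 23hr and fluorescence is read after 1hr.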

[2] = Caspase-3/7 induction in HepG2 cells by small molecules, qHTS assay (AID 1346978); note: nearly all actives have a fitted effect of over 15% in size
Method in brief: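 Wild-type HepG2 cells, 2,000/well, settled 5 hr at 37 C and 5% CO2, then compound-treated for 17 hr; caspase-3/7 activity read by luminescent Caspase-Glo 3/7 after 30 min at room temperature.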

[3] = Caspase-3/7 induction in CHO-K1 cells by small molecules, qHTS cell viability counter screen (AID 1346979); note: nearly all actives have a fitted effect of over 35% in size; note: potency is the fitted concentration of half-maximal effect
Method in brief: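 Seeding: 1,500 CHO-K1 cells/well. Rest: 5hr, 37C. Treatment: compounds in DMSO, 16hr. Read: CellTiter-Fluor, 1hr, fluorescence.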

[4] = Caspase-3/7 induction in CHO-K1 cells by small molecules, qHTS assay (AID 1346980); note: nearly all actives have a fitted effect of over 15% in size
Method in brief: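 Wild-type CHO-K1 cells exposed to compounds for 17hr at 37 C, 5% CO2. Caspase-3/7 activity then measured by Caspase-Glo 3/7 luminescence after 30min at room temperature.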

[5] = Caspase-3/7 induction in HepG2 cells by small molecules, qHTS cell viability counter screen (AID 1346981); note: series mostly up to about 92 µM; nearly all actives have a fitted effect of over 30% in size
Method in brief: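 Steps: seed 2,000 HepG2 cells per well; incubate 5 hr at 37 C; pin-add compounds in DMSO; incubate 16 hr; add CellTiter-Fluor; after 1 hr at 37 C and 5% CO2, read fluorescence.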

[6] = biological target: Nuclear receptor subfamily 1 group I member 2 (Homo sapiens) (UniProt O75469); assay: Human pregnane X receptor (PXR) small molecule agonists, qHTS assay (AID 1346982); note: nearly all actives have a fitted effect of over 35% in size; note: potency is the fitted concentration of half-maximal effect
Method in brief: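 Agonist mode qHTS: PXR-Luc HepG2 cells plated 5 hr before DMSO-dissolved compounds were pinned in, cultured 24 hr at 37 C, 5% CO2; ONE-Glo luminescence readout.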

[7] = biological target: Nuclear receptor subfamily 1 group I member 2 (Rattus norvegicus) (UniProt Q9R1A7); assay: Rat pregnane X receptor (rPXR) activation by small molecules, qHTS assay (AID 1346983); conditions: rPXR luciferase reporter cells, One-Glo luminescence, 24 h; max activation: hits give high values; note: nearly all actives have a fitted effect of over 20% in size; note: potency is the fitted concentration of half-maximal effect
Method in brief: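 Cell-based rPXR activation assay: rPXR cells, 2,000 per well, rested 5hr at 37 C, then exposed to compounds in DMSO for 24 hr at 37 C. Luciferase activity read by One-Glo luminescence after 30 min at room temperature.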

[8] = biological target: Nuclear receptor subfamily 1 group I member 2 (Homo sapiens) (UniProt O75469); assay: CYP3A4 induction through human pregnane X receptor (PXR) by small molecules, qHTS assay (AID 1346984); note: nearly all actives have a fitted effect of over 40% in size
Method in brief: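 Steps: seed DPX-2 cells, 5 hr at 37C; pin-transfer compounds; 24 hr at 37C; add Luciferin-IPA (3uM final), 3 hr at 37C; add One-Glo, 30 min RT; read luminescence.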

[9] = biological target: Nuclear receptor subfamily 1 group I member 2 (Homo sapiens) (UniProt O75469); assay: Human pregnane X receptor (PXR) activation by small molecules, qHTS assay (AID 1346985); note: nearly all actives have a fitted effect of over 40% in size
Method in brief: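 DPX-2 cells (HepG2 co-transfected with a PXR response element and a CYP3A4-promoter luciferase construct) were seeded at 2,000 per well, rested 5 hr at 37C, then exposed to DMSO-dissolved compounds for 24 hr. Activation was read as luciferase luminescence.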
% is set by controls: 0 for no effect and ±100 for the full control effect.

Nuclear receptor subfamily 1 group I member 2 (Rattus norvegicus), sequence (Q9R1A7 whole entry, looked up): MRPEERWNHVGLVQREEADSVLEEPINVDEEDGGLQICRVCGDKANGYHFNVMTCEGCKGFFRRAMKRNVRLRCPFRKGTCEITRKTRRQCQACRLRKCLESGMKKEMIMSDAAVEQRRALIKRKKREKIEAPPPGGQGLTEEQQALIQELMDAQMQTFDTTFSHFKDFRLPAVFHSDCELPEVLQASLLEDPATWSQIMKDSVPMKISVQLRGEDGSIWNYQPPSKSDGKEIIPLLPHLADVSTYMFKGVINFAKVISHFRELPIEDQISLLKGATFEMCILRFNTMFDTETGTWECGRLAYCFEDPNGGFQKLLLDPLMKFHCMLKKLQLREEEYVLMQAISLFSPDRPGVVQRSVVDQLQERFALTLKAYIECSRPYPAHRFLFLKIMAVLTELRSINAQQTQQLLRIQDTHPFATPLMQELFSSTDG
Nuclear receptor subfamily 1 group I member 2 (Homo sapiens), sequence (O75469 whole entry, looked up): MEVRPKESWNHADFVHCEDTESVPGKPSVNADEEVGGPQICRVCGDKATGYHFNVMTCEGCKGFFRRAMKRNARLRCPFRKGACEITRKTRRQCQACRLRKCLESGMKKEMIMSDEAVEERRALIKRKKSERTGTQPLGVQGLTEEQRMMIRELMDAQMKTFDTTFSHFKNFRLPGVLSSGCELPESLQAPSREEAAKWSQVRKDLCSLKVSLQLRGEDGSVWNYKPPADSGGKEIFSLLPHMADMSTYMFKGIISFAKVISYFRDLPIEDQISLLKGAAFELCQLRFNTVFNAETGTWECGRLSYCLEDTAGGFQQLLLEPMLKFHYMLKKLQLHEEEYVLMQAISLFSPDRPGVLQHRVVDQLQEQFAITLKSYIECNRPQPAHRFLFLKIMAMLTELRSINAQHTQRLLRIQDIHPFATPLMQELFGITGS

CC1=CCCC(C)(C)C12CCC(C)O2 (stereo unspecified)
active: Potency [6] 54.5 µM
inactive: Potency [1] | Potency [2] | Potency [3] | Potency [4] | Potency [5]

CC(=O)c1cccc([N+](=O)[O-])c1
inactive: Potency [1] | Potency [2] | Potency [3] | Potency [4] | Potency [5] | Potency [6]

Nc1cccc([N+](=O)[O-])c1
inactive: Potency [1] | Potency [2] | Potency [3] | Potency [4] | Potency [5] | Potency [6]

O=C(OCCc1ccccc1)c1ccccc1
inactive: Potency [1] | Potency [2] | Potency [3] | Potency [4] | Potency [5] | Potency [6]

c1cc(CCCc2ccncc2)ccn1
active: Potency [6] 61.1 µM
inactive: Potency [1] | Potency [2] | Potency [3] | Potency [4] | Potency [5]

CCOc1ccc(O)cc1
inactive: Potency [1] | Potency [2] | Potency [3] | Potency [4] | Potency [5]

CCCCCCCN
inactive: Potency [1] | Potency [2] | Potency [3] | Potency [4] | Potency [5] | Potency [6]

CC(C)O.CC(C)O.CCOC(=O)/C=C(\C)O.CCOC(=O)/C=C(\C)O.[Ti]
inactive: Potency [1] | Potency [2] | Potency [3] | Potency [4] | Potency [5]

NCC(=O)O
inactive: activity change, negative = cytotoxicity [1] 14.5% [at 19 µM] | caspase activation [2] -0.745% [at 19 µM] | activity change, negative = cytotoxicity [3] 7.68% [at 19 µM]

O=S(c1cc(Cl)cc(Cl)c1O)c1cc(Cl)cc(Cl)c1O
inactive: Potency [1] | Potency [2] | Potency [3] | Potency [4] | Potency [5] | Potency [6] | max activation [7] -2.94% | Potency [8]

OC[C@H]1O[C@@H](OCCc2ccc(O)cc2)[C@H](O)[C@@H](O)[C@@H]1O
inactive: Potency [1] | Potency [2] | Potency [3] | Potency [4] | Potency [5] | Potency [6]

Nc1cccc(S(=O)(=O)c2cccc(N)c2)c1
inactive: Potency [1] | Potency [2] | Potency [3] | Potency [4] | Potency [5] | Potency [6]

CC1(c2ccccc2)OC(C(=O)O)=CC1=O (stereo unspecified)
inactive: Potency [1] | Potency [2] | Potency [3] | Potency [4] | Potency [5] | Potency [6] | max activation [7] -1.39% | Potency [8] | Potency [9]

CC(C)Cc1ccc(C(C)C(=O)OCc2ccccn2)cc1 (stereo unspecified)
inactive: Potency [1] | Potency [2] | Potency [3] | Potency [4] | Potency [5] | Potency [6]

C=C(C)C(=O)OCCO
inactive: Potency [1] | Potency [2] | Potency [3] | Potency [4] | Potency [5]

CCCn1cnc2c1c(=O)n(CCCCC(C)=O)c(=O)n2C
inactive: Potency [1] | Potency [2] | Potency [3] | Potency [4] | Potency [5] | Potency [6]

COc1ccc(-c2nc3ccc(C4=NNC(=O)CC4C)cc3[nH]2)cc1 (stereo unspecified)
inactive: Potency [1] | Potency [2] | Potency [4] | Potency [5] | Potency [8]
active: Potency [3] 23.7 µM | Potency [6] 13.3 µM | Potency [7] 22.4 µM

COC(=O)c1ccc(I)cc1S(=O)(=O)NC(=O)Nc1nc(C)nc(OC)n1
inactive: Potency [1] | Potency [2] | Potency [3] | Potency [4] | Potency [5] | Potency [6]

COc1cc2nc(Cl)nc(N)c2cc1OC
inactive: Potency [1] | Potency [2] | Potency [3] | Potency [4] | Potency [5] | Potency [6]

CCCCC(=O)OCC(=O)[C@H]1[C@H](C)C[C@H]2[C@@H]3C[C@H](F)C4=CC(=O)C=C[C@]4(C)[C@@]3(F)[C@@H](O)C[C@@]21C
active: Potency [6] 9.44 µM
inactive: Potency [1] | Potency [2] | Potency [3] | Potency [4] | Potency [5]

O=C(O)c1ccccc1Cl
inactive: Potency [1] | Potency [2] | Potency [3] | Potency [4] | Potency [5] | Potency [6]

CC(=O)[O][Al]
inactive: Potency [1] | Potency [2] | Potency [3] | Potency [4] | Potency [5]

C[C@@H]1C[C@H]2O[C@@]3(O[C@@H]2C(C)(C)O)[C@H](O)[C@@]2(C)[C@@H]4CC[C@H]5C(C)(C)[C@@H](O[C@@H]6OC[C@@H](O)[C@H](O)[C@H]6O)CC[C@@]56C[C@@]46CC[C@]2(C)[C@@H]13
inactive: Potency [1] | Potency [2] | Potency [3] | Potency [4]

NC(N)=NCCC[C@H](N)C(=O)O
inactive: activity change, negative = cytotoxicity [1] 6.78% [at 8.39 µM] | caspase activation [2] 0.0391% [at 8.39 µM] | activity change, negative = cytotoxicity [3] -0.503% [at 8.39 µM] | caspase-3/7 activation [4] 0.0695% [at 8.39 µM] | activity change, negative = cytotoxicity [5] -0.647% [at 8.39 µM] | activation [6] -5.55% [at 8.39 µM]

CCC(C)c1cc(C(C)(C)C)c(O)c(C(C)(C)C)c1 (stereo unspecified)
inactive: Potency [1] | Potency [2] | Potency [3] | Potency [4] | Potency [5]
active: Potency [6] 47.6 µM

CCCCC(CC)COC(=O)COc1ccc(Cl)cc1Cl (stereo unspecified)
inactive: Potency [1] | Potency [2] | Potency [3] | Potency [4] | Potency [5] | Potency [6]

C[C@H](CCC(=O)O)[C@H]1CC[C@H]2[C@@H]3CC[C@@H]4C[C@H](O)CC[C@]4(C)[C@H]3C[C@H](O)[C@]12C
inactive: Potency [1] | Potency [2]

Nc1ncn([C@H]2C[C@H](O)[C@@H](CO)O2)c(=O)n1
inactive: Potency [1] | Potency [2] | Potency [3] | Potency [4] | Potency [5] | Potency [6] | max activation [7] 10.4% | Potency [8] | Potency [9]

CC(CC=O)c1ccccc1 (stereo unspecified)
active: Potency [6] 61.1 µM
inactive: Potency [1] | Potency [2] | Potency [3] | Potency [4] | Potency [5]

CCC(C)O (stereo unspecified)
inactive: Potency [1] | Potency [2] | Potency [3] | Potency [4] | Potency [5]
